# In PubChem BioAssay (NCATS):
# Results filed as inconclusive are left out. A call without a number means that no potency is given here. Active and inactive are the calls of the source. Unless noted, calls follow the shape of the full dose curve.
# Assays:
# [1] = Primary qHTS for Huh7 cytotoxicity: counterscreen for inhibitors of MERS-S pseudotyped particle cell entry (AID 1479147); also: potency is read from the fitted curve at half-maximal effect
# [2] = Primary qHTS for Vero E6 cytotoxicity: counterscreen for inhibitors of SARS-S pseudo-typed particle cell entry (AID 1479150)
# [3] = Cytotoxicity counterscreen for inhibitors of SARS-CoV-2 cell entry (AID 1645845); also: nearly all actives have a fitted effect of over 50% in size
# Summary of the method: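 Counterscreen run in the same HEK293-ACE2 line as the pseudotyped-particle entry assay, without particles. Viability after 48 h at 37 C was read as ATP luminescence, scaled between cell-containing and cell-free wells.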
# [4] = Primary qHTS for inhibitors of MERS-S pseudo-typed particle cell entry (AID 1479149); also: nearly all actives have a fitted effect of over 60% in size; also: potency is read from the fitted curve at half-maximal effect
# [5] = Primary qHTS to identify inhibitors of SARS-CoV-2 cell entry (AID 1645846); conditions: activity change, negative = inhibition: at 57.1 µM (top of the series) unless noted; also: nearly all actives have a fitted effect of over 45% in size; also: potency is read from the fitted curve at half-maximal effect
# Summary of the method: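 Entry measured by luciferase signal 48 h after adding SARS-CoV-2-S pseudotyped MLV particles to HEK293-ACE2 cells preincubated 1 h with compounds. Normalisation: bald particles and spike particles.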
# [6] = Confirmatory qHTS for VERO E6 Cytotoxicity Assay: Counterscreen for SARS-CoV-2 CPE Assay (AID 1508605); also: nearly all actives have a fitted effect of over 60% in size
# [7] = Confirmatory qHTS to identify inhibitors of SARS-CoV-2 cell entry (AID 1645844); also: potency is read from the fitted curve at half-maximal effect; nearly all actives have a fitted effect of over 45% in size
# Summary of the method: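 HEK293-ACE2, overnight seeding; cpd 1 h, 37C/5% CO2; + SARS-CoV-2-S MLV PP (Wuhan-Hu-1, ΔC19); 48 h; Bright-Glo luminescence. Data normalised to S PP and bald PP wells.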
# [8] = Primary qHTS for inhibitors of La Crosse Virus (LACV) - induced cell death in SH-SY5Y cells (AID 1508616; active = well fitted curve in the direction sought with a large enough effect; an effect the other way counts as inactive or inconclusive;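 also: top concentration of the series differs between compounds; higher means more rescue of cells from virus-induced death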)
# Summary of the method: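 Screening measures cell viability in LACV-infected SH-SY5Y cultures. Compound was added before virus (0.01 MOI), and ATP was detected by luminescence 6 days later.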
# [9] = biological target: Calcium and integrin-binding protein 1 (Homo sapiens) (UniProt Q99828); assay: Validation qHTS for Identification of Calcium Integrin Binding protein 1 (CIB1) Competitor (AID 1508618; active = well fitted curve in the direction sought with a large enough effect; an effect the other way counts as inactive or inconclusive)
# Chain of Calcium and integrin-binding protein 1 (Homo sapiens) (Q99828 whole entry, looked up): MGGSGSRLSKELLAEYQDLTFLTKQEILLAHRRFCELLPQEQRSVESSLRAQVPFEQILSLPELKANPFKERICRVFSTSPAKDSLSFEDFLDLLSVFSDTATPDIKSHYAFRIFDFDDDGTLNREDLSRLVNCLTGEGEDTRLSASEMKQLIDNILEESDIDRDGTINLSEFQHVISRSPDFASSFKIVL
# Summary of the method: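 In this qHTS validation, the LOPAC set (up to 114 uM) was tested for blocking CIB1 binding to a fluorescein-tagged alphaIIb peptide, with FP detection at 480/540 nm.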
# [10] = biological target: Calcium and integrin-binding protein 1 (Homo sapiens) (UniProt Q99828); assay: Primary qHTS for Identification of Calcium Integrin Binding Protein 1 (CIB1) Competitor (AID 1508620; active = well fitted curve in the direction sought with a large enough effect; an effect the other way counts as inactive or inconclusive;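 also: GST tagged CIB1 binding a fluorescein labelled alphaIIb integrin peptide tracer; top concentration of the series differs between compounds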)
# Summary of the method: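 Fluorescence polarization competition: GST-tagged CIB1 (1 uM final) preincubated with compound 15 min at room temperature, then FITC-labelled alphaIIb peptide (100 nM final) added. After 15 min at room temperature, polarization read at Ex 480/Em 540.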
# [11] = Primary qHTS for small molecule stabilizers of the endoplasmic reticulum resident proteome: Secreted ER Calcium Modulated Protein (SERCaMP) assay (AID 1508630; active = well fitted curve in the direction sought with a large enough effect; an effect the other way counts as inactive or inconclusive)
# Summary of the method: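 The SH-SY5Y reporter protocol was run at 3 concentrations up to 38.3 uM (primary) or 11 concentrations (follow-up): 16 h compound, 100 nM thapsigargin for 4 h, then extracellular luciferase luminescence.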
# [12] = Confirmatory qHTS for activators (rescue) of SARS-CoV-2 Cytopathic Effect (CPE) (AID 1508606); also: potency is read from the fitted curve at half-maximal effect; nearly all actives have a fitted effect of over 70% in size
# [13] = A High-Content qHTS Against Drug Library for the Identification of Small Molecules that Inhibit DYT1 Early Onset Primary Dystonia-Associated Cell Pathology (AID 1645839)
# Summary of the method: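 Cells were seeded and left for 24 h, then dosed with compound alongside tetracycline induction of mutant EGFP-TorsinA. They were incubated for 48 h, fixed in 4% paraformaldehyde, permeabilized and imaged for mislocalization (%pathology) and cell count.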
# [14] = biological target: Cytochrome P450 2D6 (Homo sapiens) (UniProt P10635); assay: Cytochrome P450 family 2 subfamily D member 6 (CYP2D6) small molecule antagonists: luciferase biochemical (cell-free) qHTS assay (AID 1645840; active = well fitted curve in the direction sought with a large enough effect in the repeat runs; an effect the other way counts as inactive or inconclusive; also: nearly all actives have a fitted effect of over 55% in size; also: potency is read from the fitted curve at half-maximal effect)
# Chain of Cytochrome P450 2D6 (Homo sapiens) (P10635 whole entry, looked up): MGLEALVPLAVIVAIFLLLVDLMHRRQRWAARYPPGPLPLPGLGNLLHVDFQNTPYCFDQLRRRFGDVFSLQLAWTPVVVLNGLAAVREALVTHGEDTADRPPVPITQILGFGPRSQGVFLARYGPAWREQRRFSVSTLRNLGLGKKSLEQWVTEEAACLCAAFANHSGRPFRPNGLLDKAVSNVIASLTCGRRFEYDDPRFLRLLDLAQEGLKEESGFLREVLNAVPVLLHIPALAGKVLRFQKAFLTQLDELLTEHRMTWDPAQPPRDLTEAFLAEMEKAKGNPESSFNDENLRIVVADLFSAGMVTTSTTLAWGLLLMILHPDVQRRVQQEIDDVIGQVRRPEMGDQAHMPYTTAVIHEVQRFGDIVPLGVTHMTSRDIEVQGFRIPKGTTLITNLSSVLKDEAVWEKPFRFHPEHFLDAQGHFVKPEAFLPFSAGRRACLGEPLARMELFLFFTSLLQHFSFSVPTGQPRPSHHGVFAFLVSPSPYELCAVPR
# Summary of the method: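 P450-Glo CYP2D6 system: proluciferin substrate converted by enzyme to luciferin, read by luminescence proportional to activity. Enzyme-substrate mix with compound 10 min at room temperature, then NADPH regeneration 1 h before detection reagent.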
# [15] = biological target: Cytochrome P450 2C9 (Homo sapiens) (UniProt P11712); assay: Cytochrome P450 family 2 subfamily C member 9 (CYP2C9) small molecule antagonists: luciferase biochemical (cell-free) qHTS assay (AID 1645842; active = well fitted curve in the direction sought with a large enough effect in the repeat runs; an effect the other way counts as inactive or inconclusive; also: nearly all actives have a fitted effect of over 55% in size; also: potency is read from the fitted curve at half-maximal effect)
# Chain of Cytochrome P450 2C9 (Homo sapiens) (P11712 whole entry, looked up): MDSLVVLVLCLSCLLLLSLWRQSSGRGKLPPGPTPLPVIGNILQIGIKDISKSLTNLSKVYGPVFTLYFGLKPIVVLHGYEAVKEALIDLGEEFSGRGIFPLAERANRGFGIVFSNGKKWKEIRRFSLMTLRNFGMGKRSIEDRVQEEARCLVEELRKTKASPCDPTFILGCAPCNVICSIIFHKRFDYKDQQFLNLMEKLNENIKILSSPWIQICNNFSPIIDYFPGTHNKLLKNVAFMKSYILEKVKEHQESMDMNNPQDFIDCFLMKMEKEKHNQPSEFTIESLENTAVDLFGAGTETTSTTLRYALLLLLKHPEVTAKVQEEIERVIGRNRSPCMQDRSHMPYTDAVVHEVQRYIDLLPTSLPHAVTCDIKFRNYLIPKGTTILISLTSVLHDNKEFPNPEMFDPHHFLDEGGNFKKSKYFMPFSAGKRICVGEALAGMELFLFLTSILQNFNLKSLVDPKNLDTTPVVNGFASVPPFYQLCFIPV
# Summary of the method: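 P450-Glo CYP2C9 system: proluciferin substrate with enzyme in mix containing 0.4% BSA, 10 min at room temperature, then NADPH regeneration solution added and incubated 1 h at 37C. Detection reagent stopped reaction; luminescence read after 20 min as RLU.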
smiles,measurement,setting,value
COC(=O)C1=C(C)NC(C)=C(C(=O)OCCN(C)Cc2ccccc2)C1c1cccc([N+](=O)[O-])c1 (stereo not drawn),Potency,[1],inactive
same,Potency,[2],inactive
CC(=O)O[C@]1(C(C)=O)CC[C@H]2[C@@H]3C=C(Cl)C4=CC(=O)[C@@H]5C[C@@H]5[C@]4(C)[C@H]3CC[C@@]21C,Potency,[1],inactive
same,Potency,[2],inactive
CO[C@@]12[C@H](COC(N)=O)C3=C(C(=O)C(C)=C(N)C3=O)N1C[C@@H]1N[C@@H]12,Potency,[1],inactive
same,Potency,[2],inactive
same,Potency,[3],inactive
Cc1nc(-c2ccc(OCC(C)C)c(C#N)c2)sc1C(=O)O,Potency,[1],inactive
same,Potency,[4],inactive
same,Potency,[3],inactive
same,Potency,[5],inactive
CC(=O)O[C@]1(C(C)=O)CC[C@H]2[C@@H]3C=C(C)C4=CC(=O)CC[C@]4(C)[C@H]3CC[C@@]21C,Potency,[1],inactive
same,Potency,[2],inactive
same,Potency,[3],inactive
CC(CN(C)C)CN1c2ccccc2CCc2ccccc21 (stereo not drawn),Potency,[1],inactive
same,Potency,[2],inactive
same,Potency,[6],inactive
same,Potency,[7],7.64 µM (active)
same,Potency,[3],inactive
O=c1[nH]c2ccccc2n1C1CCN(CCCC(c2ccc(F)cc2)c2ccc(F)cc2)CC1,Potency,[1],inactive
same,Potency,[2],inactive
same,Potency,[8],inactive
same,Potency,[9],inactive
same,Potency,[10],inactive
same,outcome,[11],inactive
CCOC(=O)N1CCC(=C2c3ccc(Cl)cc3CCc3cccnc32)CC1,Potency,[1],inactive
same,Potency,[2],inactive
CCN(CC)CCCC(C)Nc1ccnc2cc(Cl)ccc12 (stereo not drawn),Potency,[1],inactive
same,Potency,[2],inactive
C=C[C@H]1CN2CC[C@H]1C[C@@H]2[C@@H](O)c1ccnc2ccc(OC)cc12,Potency,[1],inactive
same,Potency,[2],inactive
same,Potency,[3],inactive
CCN(CC)CCNC(=O)c1c(C)[nH]c(/C=C2\C(=O)Nc3ccc(F)cc32)c1C,Potency,[1],31.6 µM (active)
same,Potency,[4],11.2 µM (active)
same,Potency,[5],25.1 µM (active)
COc1ccccc1OCCNCC(O)COc1cccc2[nH]c3ccccc3c12 (stereo not drawn),Potency,[1],inactive
same,Potency,[2],inactive
same,Potency,[6],inactive
same,Potency,[12],10 µM (active)
same,Potency,[3],inactive
same,Potency,[5],22.4 µM (active)
C[C@@H](O[C@H]1OCCN(Cc2n[nH]c(=O)[nH]2)[C@H]1c1ccc(F)cc1)c1cc(C(F)(F)F)cc(C(F)(F)F)c1,Potency,[1],inactive
same,Potency,[2],inactive
O=C1CCc2cc(OCCCCc3nnnn3C3CCCCC3)ccc2N1,Potency,[1],inactive
same,Potency,[2],inactive
Cn1c(CCCC(=O)O)nc2cc(N(CCCl)CCCl)ccc21,Potency,[1],inactive
same,Potency,[2],inactive
same,Potency,[8],inactive
same,Potency,[9],inactive
same,Potency,[10],inactive
same,outcome,[11],inactive
same,Potency,[13],inactive
same,Potency,[14],inactive
same,Potency,[15],inactive
same,Potency,[3],inactive
OCCOCCN1CCN(C(c2ccccc2)c2ccc(Cl)cc2)CC1 (stereo not drawn),Potency,[1],inactive
same,Potency,[2],inactive
same,Potency,[3],inactive
CN(C)CCC=C1c2ccccc2C=Cc2ccccc21,Potency,[1],inactive
same,Potency,[2],inactive
same,Potency,[6],inactive
same,Potency,[5],14.1 µM (active)
COc1cc2nc(N(C)CCCNC(=O)C3CCCO3)nc(N)c2cc1OC (stereo not drawn),Potency,[1],inactive
same,Potency,[2],inactive
Cc1ccc(NC(=O)c2ccc(CN3CCN(C)CC3)cc2)cc1Nc1nccc(-c2cccnc2)n1,Potency,[1],inactive
same,Potency,[2],inactive
same,Potency,[6],inactive
same,Potency,[12],8.91 µM (active)
same,Potency,[7],21.5 µM (active)
same,Potency,[5],35.5 µM (active)
COc1cc2nc(N3CCN(C(=O)C4COc5ccccc5O4)CC3)nc(N)c2cc1OC (stereo not drawn),Potency,[1],inactive
same,Potency,[2],inactive
same,Potency,[6],inactive
same,Potency,[3],inactive
CN1CCN(C2=Nc3ccccc3Oc3ccc(Cl)cc32)CC1,Potency,[1],inactive
same,Potency,[2],inactive
same,Potency,[3],inactive
CC(CN1c2ccccc2Sc2ccccc21)N(C)C (stereo not drawn),Potency,[1],inactive
same,Potency,[2],inactive
same,Potency,[6],inactive
same,Potency,[12],11.2 µM (active)
same,Potency,[7],13.6 µM (active)
same,Potency,[3],inactive
CN(C)CCCN1c2ccccc2Sc2ccc(Cl)cc21,Potency,[1],inactive
same,Potency,[2],inactive
same,Potency,[12],11.2 µM (active)
same,Potency,[7],12.1 µM (active)
same,Potency,[3],inactive
CN(C)CCC=C1c2ccccc2CCc2ccccc21,Potency,[1],inactive
same,Potency,[2],inactive
same,Potency,[6],inactive
same,Potency,[3],inactive
same,Potency,[5],20 µM (active)
Cc1ccccc1C(OCCN(C)C)c1ccccc1 (stereo not drawn),Potency,[1],inactive
same,Potency,[2],inactive
same,Potency,[3],inactive
CCN(CC)CCOC(=O)C1(C2CCCCC2)CCCCC1,Potency,[1],inactive
same,Potency,[2],inactive
same,Potency,[3],inactive
CN1CCN(C(c2ccccc2)c2ccccc2)CC1,Potency,[1],inactive
same,Potency,[2],inactive
same,Potency,[3],inactive
CCCCNc1ccc(C(=O)OCCOCCOCCOCCOCCOCCOCCOCCOCCOC)cc1,Potency,[1],inactive
same,Potency,[2],inactive
same,Potency,[7],15.2 µM (active)
CCC(COC(=O)c1cc(OC)c(OC)c(OC)c1)(c1ccccc1)N(C)C (stereo not drawn),Potency,[1],inactive
same,Potency,[2],inactive
same,Potency,[8],inactive
same,Potency,[10],inactive
same,Potency,[13],inactive
same,Potency,[14],0.389 µM (active)
same,Potency,[15],13.8 µM (active)
same,Potency,[3],inactive
Nc1ncn([C@@H]2O[C@H](CO)[C@@H](O)[C@H]2O)c(=O)n1,Potency,[1],inactive
same,Potency,[2],inactive
same,Potency,[7],17.1 µM (active)
OC(CCN1CCCC1)(c1ccccc1)C1CCCCC1 (stereo not drawn),Potency,[1],inactive
same,Potency,[2],inactive
same,Potency,[3],inactive
C[C@H]1c2cccc(O)c2C(O)=C2C(=O)[C@]3(O)C(O)=C(C(N)=O)C(=O)[C@@H](N(C)C)[C@@H]3[C@@H](O)[C@@H]21,Potency,[1],inactive
same,Potency,[2],inactive
CC[C@@]1(O)C(=O)OCc2c1cc1n(c2=O)Cc2cc3c(CN(C)C)c(O)ccc3nc2-1,Potency,[1],inactive
same,Potency,[2],inactive
same,Potency,[3],inactive
COc1cc2c(c(OC)c1OC)-c1ccc(OC)c(=O)cc1[C@@H](NC(C)=O)CC2,Potency,[1],inactive
same,Potency,[4],inactive
same,"activity change, negative = inhibition",[5],-76.4%
COC(=O)[C@H]1[C@H]2C[C@@H]3c4[nH]c5cc(OC)ccc5c4CCN3C[C@H]2C[C@@H](OC(=O)c2cc(OC)c(OC)c(OC)c2)[C@@H]1OC,Potency,[1],inactive
same,Potency,[2],inactive
same,Potency,[6],inactive
same,Potency,[12],10 µM (active)
same,Potency,[3],inactive
same,"activity change, negative = inhibition",[5],-18.9%
